Data reported in PubChem BioAssay (NCATS).
Inconclusive results are not listed. Activity calls are given as the source filed them. Unless noted, calls come from the whole dose curve; as a rule, active = well fitted curve in the direction sought with a large enough effect; inconclusive = small, poorly fitted or top-dose-only effect, or another doubt; inactive = no such curve, though single readings can be large; an effect the other way counts as inactive or inconclusive.

What was measured:
[1] = qHTS Assay for Identification of Small Molecule Agonists for Hypoxia Response Element Signaling Pathway (AID 914; active = well fitted activation curve with a large enough effect in the signal ratio, with a control signal flat, not every such curve was filed as active; the % refers to the signal ratio; note: % of control where 0% means no effect); details: ME-180 (cervical carcinoma) HRE-bla reporter, beta-lactamase ratio, CoCl2, 17 h; activation: hits give high values
Outline: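 Compounds in a titration series were added to ME-180 reporter cells alongside an EC50 level of CoCl2. After 17 hours, beta-lactamase activity was read as the 460nm/530nm emission ratio of CCF4, giving AC50 values.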

CP250 = assay: qHTS profiling for inhibitors of Plasmodium falciparum proliferation (AID 504749); note: nearly all actives have a fitted effect of over 60% in size; note: potency is the fitted concentration of half-maximal effect;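 for activity, negative = inhibition: 0% = DMSO vehicle and full inhibition = artemisinin control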; details: P. falciparum in erythrocytes, SYBR Green DNA, 72 h; series mostly up to 12.8 µM
Outline: (§1)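 Parasite proliferation within erythrocytes, 72 h exposure. Endpoint: SYBR Green I fluorescence after overnight lysis at room temperature. Controls: 0.29 uM artemisinin, DMSO.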

CP260 = assay: as above; details: P. falciparum in erythrocytes, SYBR Green DNA, 72 h; series mostly up to 28.7 µM
Outline: as §1

W2 = assay: as above; details: P. falciparum in erythrocytes, SYBR Green DNA, 72 h; series mostly up to 12.8 µM
Outline: as §1

[2] = Cell Viability - LYMP2-020 (AID 986); note: nearly all actives have a fitted effect of over 55% in size; note: potency is the fitted concentration of half-maximal effect
Outline: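 Human lymphoblastoid LYMP2-020 cells (2500/well) preincubated 5 h at 37 C, then treated 24 h at 37 C. Viability measured as intracellular ATP by CellTiter-Glo luminescence after 30 min at room temperature; AC50 from Hill fits.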

[3] = Cell Viability - LYMP2-026 (AID 989); note: nearly all actives have a fitted effect of over 50% in size; note: potency is the fitted concentration of half-maximal effect
Outline: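 Human lymphoblastoid LYMP2-026 cells, 2500/well, exposed to compound 24 h at 37 C in complete medium. Viability as intracellular ATP by CellTiter-Glo luminescence; AC50 from Hill fits of qHTS concentration-response.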

[4] = Cell Viability - LYMP1-002 - Assay at 40 hr (AID 994);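 note: 0% = DMSO only and full inhibition = 92 µM tetraoctylammonium bromide; nearly all actives have a fitted effect of over 60% in size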
Outline: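 LYMP1-002 human lymphoblastoid cells (2500/well, complete medium) were treated with compounds for 40 hr at 37 C. Intracellular ATP was measured by CellTiter-Glo luminescence, and AC50 values came from Hill-equation fits of concentration-response data; tetraoctylammonium bromide was the positive control.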

[5] = molecular target: Peroxisome proliferator-activated receptor gamma (Homo sapiens) (UniProt P37231); assay: qHTS assay for small molecule agonists of peroxisome proliferator-activated receptor gamma signaling (AID 588536; active = well fitted curve in the direction sought with a large enough effect in the signal ratio, with a control signal flat, not every such curve was filed as active; the % refers to the signal ratio;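 note: 0% = DMSO basal wells and 100% = rosiglitazone at 2 µM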)
Sequence of Peroxisome proliferator-activated receptor gamma (Homo sapiens) (P37231 whole entry, looked up): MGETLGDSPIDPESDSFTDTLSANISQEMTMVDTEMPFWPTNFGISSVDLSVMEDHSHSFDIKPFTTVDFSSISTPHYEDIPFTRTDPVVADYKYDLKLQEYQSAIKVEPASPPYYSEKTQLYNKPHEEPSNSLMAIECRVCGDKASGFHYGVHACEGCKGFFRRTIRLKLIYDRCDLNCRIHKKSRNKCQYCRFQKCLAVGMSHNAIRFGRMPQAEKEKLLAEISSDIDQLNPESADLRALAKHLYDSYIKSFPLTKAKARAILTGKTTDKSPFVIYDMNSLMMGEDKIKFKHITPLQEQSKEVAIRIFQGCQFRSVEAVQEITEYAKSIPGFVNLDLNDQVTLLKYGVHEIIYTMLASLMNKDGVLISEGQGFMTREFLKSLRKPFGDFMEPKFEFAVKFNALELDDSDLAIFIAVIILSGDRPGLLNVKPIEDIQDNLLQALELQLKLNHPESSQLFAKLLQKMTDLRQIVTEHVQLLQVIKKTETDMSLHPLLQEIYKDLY
Outline: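 GeneBLAzer PPAR-gamma-UAS-bla HEK293 cells in 1% charcoal/dextran-treated FBS medium were treated 16 h at 37 C with compounds. Beta-lactamase activity was read by CCF4 ratio (460/530 nm). Response was normalized to 2 uM rosiglitazone (100%) and DMSO, then Hill-fitted for EC50 and efficacy.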

[6] = molecular target: Vitamin D3 receptor (Homo sapiens) (UniProt P11473); assay: qHTS assay for small molecule agonists of vitamin D receptor signaling (AID 588543; calls by dose curve;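 note: 0% = DMSO basal and 100% = reference agonist control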)
Sequence of Vitamin D3 receptor (Homo sapiens) (P11473 whole entry, looked up): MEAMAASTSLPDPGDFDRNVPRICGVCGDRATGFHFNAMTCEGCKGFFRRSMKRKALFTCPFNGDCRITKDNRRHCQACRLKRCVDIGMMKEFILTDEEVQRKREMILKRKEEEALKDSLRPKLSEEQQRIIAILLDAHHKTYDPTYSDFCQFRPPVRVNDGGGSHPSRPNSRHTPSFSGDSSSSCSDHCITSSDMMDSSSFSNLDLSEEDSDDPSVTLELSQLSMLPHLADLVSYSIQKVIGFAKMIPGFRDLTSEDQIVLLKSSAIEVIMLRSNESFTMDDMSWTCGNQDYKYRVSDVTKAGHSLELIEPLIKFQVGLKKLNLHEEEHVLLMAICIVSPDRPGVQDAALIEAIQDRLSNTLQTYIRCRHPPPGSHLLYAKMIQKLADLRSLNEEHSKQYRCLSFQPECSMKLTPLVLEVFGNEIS
Outline: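 VDR-UAS-bla HEK293T cells, 2000/well, 2% charcoal-stripped FBS; compound titration 16 h at 37 C; CCF4 beta-lactamase ratio read. Normalized to 50 nM 1-alpha,25-dihydroxyvitamin D3 (100%) and DMSO; Hill fit gives EC50, efficacy.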

[7] = molecular target: Retinoic acid receptor RXR-alpha (Homo sapiens) (UniProt P19793); assay: qHTS assay for small molecule agonists of retinoid X receptor alpha signaling (AID 588544; calls by dose curve;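 note: 0% = DMSO basal wells and 100% = reference agonist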)
Sequence of Retinoic acid receptor RXR-alpha (Homo sapiens) (P19793 whole entry, looked up): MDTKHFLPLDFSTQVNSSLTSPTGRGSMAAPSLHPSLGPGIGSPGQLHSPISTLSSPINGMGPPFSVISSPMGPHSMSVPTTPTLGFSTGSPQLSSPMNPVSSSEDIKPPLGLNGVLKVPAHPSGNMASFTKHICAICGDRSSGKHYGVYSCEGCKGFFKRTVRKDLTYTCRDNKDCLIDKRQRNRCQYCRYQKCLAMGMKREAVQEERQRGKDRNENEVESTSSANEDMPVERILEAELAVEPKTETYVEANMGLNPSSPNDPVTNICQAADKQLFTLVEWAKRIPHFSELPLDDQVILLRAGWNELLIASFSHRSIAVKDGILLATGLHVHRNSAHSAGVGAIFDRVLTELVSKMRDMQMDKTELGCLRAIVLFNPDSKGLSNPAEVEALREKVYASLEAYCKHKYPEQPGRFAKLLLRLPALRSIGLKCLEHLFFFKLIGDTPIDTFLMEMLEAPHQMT

[8] = S16 Schwann cell PMP22 intronic element beta-lactamase assay (AID 624044; calls by dose curve;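 note: 0% = DMSO and -100% = potassium clavulanate positive control; nearly all actives have a fitted effect of over 15% in size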); details: S16 rat Schwann cells, PMP22 element beta-lactamase FRET, 24 h; ratio activity, negative = inhibition: at 38.3 µM (top of the series) unless noted
Outline: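 Rat S16 Schwann cells with beta-Lac driven by a PMP22 intronic element, compound-treated 24 h at 37 °C. LiveBLAzer FRET B/G read: 460 nm normalized to potassium clavulanate vs DMSO; 535 nm FRET as viability; concentration-effect curves classified.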

CP192 = assay: qHTS profiling for inhibitors of Plasmodium falciparum proliferation (AID 504749); note: nearly all actives have a fitted effect of over 60% in size; note: potency is the fitted concentration of half-maximal effect;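 for activity, negative = inhibition: 0% = DMSO vehicle and full inhibition = artemisinin control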; details: P. falciparum in erythrocytes, SYBR Green DNA, 72 h; series mostly up to 28.7 µM
Outline: as §1

CP211 = assay: as above; details: P. falciparum in erythrocytes, SYBR Green DNA, 72 h; series mostly up to 28.7 µM
Outline: as §1

CP269 = assay: as above; details: P. falciparum in erythrocytes, SYBR Green DNA, 72 h; series mostly up to 28.7 µM
Outline: as §1

CP305 = assay: as above; details: P. falciparum in erythrocytes, SYBR Green DNA, 72 h; series mostly up to 28.7 µM
Outline: as §1

CP315 = assay: as above; details: P. falciparum in erythrocytes, SYBR Green DNA, 72 h; series mostly up to 28.7 µM
Outline: as §1

CP329 = assay: as above; details: P. falciparum in erythrocytes, SYBR Green DNA, 72 h; series mostly up to 28.7 µM
Outline: as §1

DIV17 = assay: as above; details: P. falciparum in erythrocytes, SYBR Green DNA, 72 h; series mostly up to 28.7 µM
Outline: as §1

DIV30 = assay: as above; details: P. falciparum in erythrocytes, SYBR Green DNA, 72 h; series mostly up to 28.7 µM
Outline: as §1

GB4 = assay: as above; details: P. falciparum in erythrocytes, SYBR Green DNA, 72 h; series mostly up to 28.7 µM
Outline: as §1

c1cnc(N2CCCC3(CCNCC3)C2)nc1
inactive: activation [1] 6.96%

CC(C)CN1CC2(CCN(C(=O)Oc3ccccc3)CC2)C1
inactive: activation [1] -12.9%

CC(C)CN1CC[C@@]2(CCCN(C(=O)Oc3ccccc3)C2)C1
inactive: activation [1] -4.64%

O=C(Nc1ccccc1)N1CC2(CCN(C(=O)Oc3ccccc3)CC2)C1
inactive: activation [1] -6.7%

CN1CCCC2(CCN(C(=O)c3ccco3)CC2)C1
inactive: activation [1] -1.89%

C[C@]12CC[C@H](O)CC1=CCC1C2CC[C@]2(C)C(=O)CC[C@@H]12 (stereo partly drawn)
inactive: Potency (CP250) | Potency (CP260) | Potency (W2)

ClC(Cl)=C(c1ccc(Cl)cc1)c1ccc(Cl)cc1
inactive: Potency [2] | Potency [3] | Potency [4] | outcome [5] | outcome [6] | Potency [7]

CCNc1nc(Cl)nc(NC(C)C)n1
inactive: Potency [2] | Potency [3] | Potency [4] | outcome [5] | outcome [6] | Potency [7]

C=CCc1ccc2c(c1)OCO2
inactive: Potency [2] | Potency [3] | Potency [4] | outcome [5] | outcome [6] | Potency [7]

O=C(O)COc1ccc(Cl)cc1Cl
inactive: Potency [2] | Potency [3] | Potency [4] | outcome [6] | Potency [7]

CNC(=O)O/N=C/C(C)(C)SC
inactive: Potency [3] | Potency [4] | outcome [5] | Potency [7]

C=CCc1ccc(OC)cc1
inactive: Potency [2] | Potency [3] | Potency [4] | outcome [5] | Potency [7]

CCNC[C@H](O)c1cccc(O)c1
inactive: Potency [8] | Potency (CP192) | Potency (CP211) | Potency (CP250) | Potency (CP260) | Potency (CP269) | Potency (CP305) | Potency (CP315) | Potency (CP329) | Potency (DIV17) | Potency (DIV30) | Potency (GB4) | Potency (W2)

C[C@@]12CC[C@H]3[C@@H](CC[C@@H]4C[C@H]5S[C@H]5C[C@]43C)[C@H]1CC[C@H]2O
inactive: activation [1] 1.68% | Potency [8] | Potency (CP192) | Potency (CP211) | Potency (CP250) | Potency (CP260) | Potency (CP269) | Potency (CP305) | Potency (CP315) | Potency (CP329) | Potency (DIV17) | Potency (DIV30) | Potency (GB4)

C[N+]1([O-])[C@@H]2CC(OC(=O)[C@@H](CO)c3ccccc3)C[C@@H]1[C@H]1O[C@H]12 (stereo partly drawn)
inactive: Potency [8] | Potency (CP192) | Potency (CP211) | Potency (CP250) | Potency (CP260) | Potency (CP269) | Potency (CP305) | Potency (CP315) | Potency (CP329) | Potency (DIV17) | Potency (DIV30) | Potency (GB4) | Potency (W2)

C/C=C/c1ccc2c(c1)OCO2
inactive: Potency [2] | Potency [3] | Potency [4] | outcome [5] | outcome [6] | Potency [7]

CC(C)c1c(CN(C)[C@@H](C)Cc2ccccc2)n(C)n(-c2ccccc2)c1=O
inactive: Potency (CP192) | Potency (CP211) | Potency (CP250) | Potency (CP260) | Potency (CP269) | Potency (CP305) | Potency (CP315) | Potency (CP329) | Potency (DIV17) | Potency (DIV30) | Potency (GB4)
active: ratio activity, negative = inhibition [8] -8.16% [at 17.1 µM]

ClC1=C(Cl)C2(Cl)C3C(Cl)C=CC3C1(Cl)C2(Cl)Cl (stereo not drawn)
inactive: Potency [3] | Potency [4]

CCc1cccc(CC)c1N(COC)C(=O)CCl
active: Potency [2] 50.1 µM
inactive: outcome [5] | outcome [6]

C[C@H]1CN(C2CCC(C#N)(c3ccc(F)cc3)CC2)CC[C@@]1(C(=O)O)c1ccccc1 (stereo partly drawn)
inactive: Potency [8] | Potency (CP192) | Potency (CP211) | Potency (CP250) | Potency (CP260) | Potency (CP269) | Potency (CP305) | Potency (CP315) | Potency (CP329) | Potency (DIV17) | Potency (DIV30) | Potency (GB4) | Potency (W2)

O=S1OCC2C(CO1)C1(Cl)C(Cl)=C(Cl)C2(Cl)C1(Cl)Cl (stereo not drawn)
inactive: Potency [2] | Potency [7]

CC(=O)O[C@H]1CC[C@@]2(C)C(=CC[C@@H]3[C@H]2CC[C@]2(C)C(=O)CC[C@H]32)C1
inactive: Potency [8] | Potency (CP192) | Potency (CP211) | Potency (CP250) | Potency (CP260) | Potency (CP269) | Potency (CP305) | Potency (CP315) | Potency (CP329) | Potency (DIV17) | Potency (DIV30) | Potency (GB4) | Potency (W2)

C[C@H](N)[C@@H](O)c1ccccc1
inactive: Potency [8] | Potency (CP192) | Potency (CP211) | Potency (CP250) | Potency (CP260) | Potency (CP269) | Potency (CP305) | Potency (CP315) | Potency (CP329) | Potency (DIV17) | Potency (DIV30) | Potency (GB4) | Potency (W2)

COc1ccc(NC(=O)N2CCC3(CC2)CCN(C(=O)Oc2ccccc2)CC3)cc1
inactive: activation [1] -18.1%

COc1ccc2c(c1OC)CN1CCc3cc4c(cc3[C@H]1C2)OCO4
active: Potency (CP192) 2.03 µM | Potency (CP211) 2.03 µM | Potency (CP269) 2.03 µM | Potency (CP305) 2.28 µM | Potency (CP315) 3.61 µM | Potency (CP329) 1.61 µM | Potency (DIV17) 4.55 µM | Potency (DIV30) 2.56 µM | Potency (GB4) 2.03 µM | Potency (W2) 2.28 µM
inactive: Potency [8]

CCC[C@@](C)(COC(N)=O)COC(=O)NC(C)C
inactive: activation [1] -3.35%

ClC1=C(Cl)C2(Cl)C3C4C=CC(C4)C3C1(Cl)C2(Cl)Cl (stereo not drawn)
inactive: Potency [4] | outcome [5] | outcome [6]
active: Potency [2] 50.1 µM | Potency [3] 50.1 µM

C#CCN(C)[C@@H](C)Cc1ccccc1
inactive: Potency [8] | Potency (CP192) | Potency (CP211) | Potency (CP269) | Potency (CP305) | Potency (CP315) | Potency (CP329) | Potency (DIV17) | Potency (DIV30) | Potency (GB4) | Potency (W2)

CCOCN(C(=O)CCl)c1c(C)cccc1CC
inactive: outcome [6]
